Screening results as filed in PubChem BioAssay.
Rows were chosen to be rich in hits. Some 2.4% of all compounds tested hit in one or more screens of this group.
LT uptake inh: qHTS Assay for Anthrax Lethal Toxin Internalization. Cells, anthrax lethal toxin internalization, FRET ratio (460/530). AID 912, 2007. hit rate 0.67% among 70,000. Potency, µM (titrated, usually from 40 µM), hits mostly inhibitors; further: nearly all actives have a fitted effect of over 50% in size
AmpC det inh: Promiscuous and Specific Inhibitors of AmpC Beta-Lactamase (assay with detergent). P00811. purified AmpC, nitrocefin hydrolysis with detergent. Potency, µM (highest dose often 28.7 µM). hit rate 0.09% among 71,000; active means well fitted curve in the direction sought with a large enough effect; inconclusive means small, poorly fitted or top-dose-only effect
Target sequence (P00811 whole entry, looked up): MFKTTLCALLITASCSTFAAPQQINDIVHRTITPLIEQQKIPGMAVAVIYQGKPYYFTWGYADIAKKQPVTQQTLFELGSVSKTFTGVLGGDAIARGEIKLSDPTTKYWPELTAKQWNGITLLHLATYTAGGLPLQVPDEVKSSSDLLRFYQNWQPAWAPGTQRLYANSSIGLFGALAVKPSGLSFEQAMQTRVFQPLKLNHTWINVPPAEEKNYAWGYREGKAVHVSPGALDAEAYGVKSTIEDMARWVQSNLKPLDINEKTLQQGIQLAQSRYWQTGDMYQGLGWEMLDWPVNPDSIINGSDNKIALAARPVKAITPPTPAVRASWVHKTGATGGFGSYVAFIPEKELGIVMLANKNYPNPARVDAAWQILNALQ
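E. coli AmpC (5.3 nM) in 20 mM phosphate pH 7.0 with 0.01% Triton X-100, preincubated 15 min RT with compound; nitrocefin (2 uL of 800 uM stock) hydrolysis followed by 480 nm absorbance every 20 s over 4 min.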
AmpC inh no det: Promiscuous and Specific Inhibitors of AmpC Beta-Lactamase (assay without detergent); hit rate 1.8% among 71,000; P00811; AID 585, 2007; Potency, µM (titrated, usually from 28.7 µM); AmpC nitrocefin hydrolysis, absorbance 480 nm, no detergent
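AmpC, 20 mM phosphate pH 7.0; 15 min cpd preinc, RT; start with nitrocefin (800 uM stock); A480 kinetic read, 20 s intervals, 4 min. No-enzyme wells = negative control.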
Prx2 Sm inh: Schistosoma Mansoni Peroxiredoxins (Prx2); Schistosoma mansoni peroxiredoxin 2 (Prx2); S. mansoni Prx2 activity coupled to TGR/GSH (TGR is thioredoxin glutathione reductase), NADPH fluorescence loss, qHTS; Potency, µM; hit rate 0.07% among 65,000
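qHTS, coupled TGR/Prx2 format; 15 min compound preincubation at RT; reaction started with H2O2 (2.5 mM aliquot); kinetic NADPH fluorescence decrease, ex 365/em 450 nm.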
Large screens that a line does not name were inactive; [ ] = another dose, or the depositor's remark. Unless noted, the call rests on the fitted dose curve.

COc1ccc(S(=O)(=O)Cc2ccc(C(=O)NCc3cccnc3)o2)cc1	AmpC inh no det 4µM[single pt active]
CCn1c(=O)c2cc(C(=O)N3CCOCC3)sc2c2ccccc21	AmpC inh no det 3.98µM[single pt active]
Cc1cc(N2CCN(S(=O)(=O)c3ccc(Cl)cc3)CC2)c2ccccc2n1	LT uptake inh 10µM (no result: Prx2 Sm inh)
CCOc1ccc(S(=O)(=O)n2c(C)nc3ccccc32)cc1	AmpC inh no det 4µM[single pt active]
Cc1cccc(CNc2ncncc2-c2ccc(C(=O)N(C)C)cc2)c1	LT uptake inh inconclusive
Cc1ccc2c(CC(=O)Nc3sccc3C(N)=O)coc2c1	AmpC inh no det 13µM[single pt active]
CCOC(=O)C1Cn2c(nc3c(c2=O)C(C)(C)Cc2ccccc2-3)S1 (centres undefined)	LT uptake inh 10µM (no result: Prx2 Sm inh)
CN1CCN(C(=O)c2cc3c(s2)-c2ccccc2S(=O)(=O)C3)CC1	AmpC inh no det 3.98µM[single pt active]
O=S(=O)(C[C@H](O)C(Cl)(Cl)Cl)NNc1ccccc1	none
Cn1nc(-c2ccc(Cl)cc2)c2cc(C(=O)N3CCC(N4CCCCC4)CC3)sc21	none
CCC(Cl)CC(Cl)C(Cl)C(Cl)C(Cl)C(C)Cl (centres undefined)	LT uptake inh 2.5µM (no result: Prx2 Sm inh)
CC(C)=CCC/C(C)=C/CO/N=C1/C[C@@H](O)[C@@H](O)[C@@H]2[C@@H]3C(=O)N(C4CCCCC4)C(=O)[C@H]3CC[C@@H]12	none (no result: AmpC det inh, AmpC inh no det, Prx2 Sm inh)
CCCCNC(=O)c1cc2c(-c3ccc(Cl)cc3)nn(C)c2s1	none (no result: Prx2 Sm inh)
Nc1ccc(-c2cc(N)n(-c3ccccc3)n2)cc1	LT uptake inh inconclusive
CCOc1ccc2nc(NC(=O)C3CCCN(S(=O)(=O)c4c(C)noc4C)C3)sc2c1 (centres undefined)	LT uptake inh inconclusive, AmpC inh no det 4µM[single pt active]
CCOC(=O)N1CCN(CC(=O)Nc2cc3c(cc2C(C)=O)OCO3)CC1	none
CC(C)(C)NC(=O)c1ccc(NC(=O)C2COc3ccccc3O2)cc1 (centres undefined)	none
Clc1ccc(C(c2ccc(Cl)cc2)C(Cl)(Cl)Cl)cc1	LT uptake inh 6.31µM, AmpC inh no det inconclusive (no result: Prx2 Sm inh)
COc1ccc2c(c1)-c1nc(NC(=O)c3ccco3)sc1CC2	none
COc1ccc(CCNc2nc(C)nc3c2oc2ccccc23)cc1OC	LT uptake inh 10µM
CCN(CCNC(=O)CC1Oc2ccccc2NC1=O)c1ccccc1 (centres undefined)	AmpC inh no det 4µM[single pt active]
Nc1nnc(COc2ccc(Br)cc2Br)s1	none
CC(=O)c1ccc(OCC(O)CN2CCCC(C)C2)cc1 (centres undefined)	AmpC inh no det 3.16µM[single pt active]
Clc1ccc(N2C[C@H]3CC[C@@H](C2)N3)nn1	none
N[C@@H]1CCc2cc(O)c(O)cc2C1	LT uptake inh inconclusive
O=C(COC(=O)C1CCN(S(=O)(=O)c2cccs2)CC1)c1cc2ccccc2o1	AmpC inh no det 10µM
Nc1nc(-c2ccco2)nc(N2CCCCC2)n1	none
O=C(COC(=O)Cc1ccc(S(=O)(=O)N2CCOCC2)s1)NCc1ccccc1	none
C[C@H]1C(=O)O[C@H]2CCN3CC=C(COC(=O)[C@](C)(O)[C@@]1(C)O)[C@H]23	none
c1ccc(-c2nc(N3CCCCCC3)c3ccccc3n2)nc1	LT uptake inh inconclusive (no result: Prx2 Sm inh)
Cc1csc(NC(=O)C2CCCN(S(=O)(=O)c3cccnc3)C2)n1 (centres undefined)	AmpC inh no det 3.2µM[single pt active]
O=C(Oc1cccc(-n2cnnn2)c1)c1sc2ccccc2c1Cl	AmpC inh no det 13µM[single pt active]
CCc1ccc(C2C(C#N)=C(N)SC(N)=C2C#N)s1	LT uptake inh 10µM
CCCN1CCN(CCCNC(=O)Cn2nc(-c3ccc(Cl)cc3)ccc2=O)CC1	LT uptake inh inconclusive
CCOC(=O)C1C2C=CC3(CN(c4ccc(Cl)c(F)c4)C(=O)C13)O2 (centres undefined)	AmpC inh no det 2µM[single pt active]
CC(=O)OC[C@@H]1O[C@H](CCON=C(C)C)C=C[C@@H]1OC(C)=O	none (no result: AmpC det inh, AmpC inh no det, Prx2 Sm inh)
CCCCN(C)S(=O)(=O)c1ccc(C(=O)Nc2nnc(-c3cccs3)o2)cc1	AmpC inh no det 16µM
COc1ccc(-c2nc3cnc(OC)nc3n(C)c2=O)cc1	none
Cc1ccc(S(=O)(=O)N2CCCC2C(=O)Nc2ccc(O)cc2)cc1 (centres undefined)	none
O=C(Nc1ccc(CN2CCOCC2)cc1)c1ccc(-c2ccc(Br)cc2)o1	LT uptake inh 13µM
CCCOC(=O)C1C2C=CC3(CN(c4ccc(Cl)c(F)c4)C(=O)C13)O2 (centres undefined)	AmpC inh no det inconclusive
COCCn1c(=O)cnc2cnc(N3CCNCC3)nc21	none
CCCCNc1nc(C)nc2c1nc(-c1ccccc1)n2CCCN(CC)CC	none (no result: Prx2 Sm inh)
C/C(=C\[C@@H](NP(=O)(c1ccccc1)c1ccccc1)c1ccccc1)CO[Si](c1ccccc1)(c1ccccc1)C(C)(C)C	none (no result: Prx2 Sm inh)
CCc1ccc(C2C(C#N)=C(N)SC(N)=C2C#N)cc1	LT uptake inh 13µM (no result: Prx2 Sm inh)
COc1ccccc1CNc1nc(-c2cccc(C#N)c2)nc2ccccc12	LT uptake inh inconclusive, AmpC inh no det inconclusive
NC(=O)c1c(NC(=O)CSc2nnc(-c3ccccc3)n2CC2CCCO2)sc2c1CCC2 (centres undefined)	none
CCN(CC)c1ccc(C(=O)Nc2cccc(F)c2)cc1	LT uptake inh 10µM
CCOC(=O)c1ccc(NC(=O)Nc2ccc(S(N)(=O)=O)cc2)cc1	none (no result: LT uptake inh)
Nc1nc(Cl)nc2c1ncn2[C@@H]1O[C@@H](CO)[C@@H](O)[C@H]1O	LT uptake inh inconclusive
CC[C@@H]1CN2CC[C@@H]1C[C@H]2[C@@H](O)c1ccnc2ccc(OC)cc12	LT uptake inh inconclusive
O=c1cc(-c2ccc(Cl)c(Cl)c2)[nH][nH]1	AmpC inh no det 13µM[single pt active]
CC(=O)[C@H](C(=N)C#N)C(=O)Nc1ccccc1	none
CC[C@@H]1CN2CCc3cc(OC)c(OC)cc3[C@H]2C[C@@H]1C[C@H]1NCCc2cc(OC)c(OC)cc21	LT uptake inh 0.02µM (no result: AmpC det inh, AmpC inh no det)
COc1ccc(NC(=O)Nc2nnc(N3CCC(C)CC3)s2)cc1OC	AmpC inh no det 4µM[single pt active]
Cc1ccc(OCC(O)CN2CCN(CC(O)COc3ccc(C)cc3)CC2)cc1 (centres undefined)	none
Nc1nc2n(n1)C(c1ccco1)CC(c1ccc(F)cc1)N2 (centres undefined)	none
CCCCNC(=O)CS(=O)Cc1nc(-c2cccc(C)c2)oc1C (centres undefined)	AmpC inh no det 4µM[single pt active]
CC(C)(C)[C@@]1(O)C[C@@H]2OC(=O)C[C@@]23C(=O)O[C@H]2OC(=O)[C@@H](O)[C@]231	none
O=C(c1cccc(F)c1)N1CCC[C@@]2(CCN(Cc3nccs3)C2)C1	none
CS(=O)(=O)Nc1cccc(-c2nc(Nc3ccc(F)cc3)c3ccccc3n2)c1	LT uptake inh 10µM
